The source of these data is PubChem BioAssay (NCATS).

Results filed as inconclusive are left out. Entries that show only a call come without a potency. Activity calls are given as the source filed them. Unless noted, calls come from the whole dose curve; as a rule, active = well fitted curve in the direction sought with a large enough effect; inconclusive = small, poorly fitted or top-dose-only effect, or another doubt; inactive = no such curve, though single readings can be large; an effect the other way counts as inactive or inconclusive.

Test [1] has as its target Calcium and integrin-binding protein 1 (Homo sapiens) (UniProt Q99828). The experiment in a line: Confirmatory qHTS for Identification of Calcium Integrin Binding Protein 1 (CIB1) Competitor (AID 1508617). Note: nearly all actives have a fitted effect of over 65% in size. The procedure, abridged:
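Confirmatory qHTS measures displacement of a FITC-alphaIIb peptide (100 nM) from CIB1-GST (1 uM) by fluorescence polarization. Calcium-containing HEPES buffer, pH 7.4; two 15 min room-temperature incubations.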
In general terms: qHTS replaces the single test concentration by a dilution series.

A short description of test [2]: Confirmation and Secondary Assay for Modulators of Hemoglobin Beta Chain Splicing at IVS2 654 locus (AID 910).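 Note: HeLa cells stably carrying EGFP split by mutant beta-globin IVS2-654 intron; per-well total GFP intensity by laser scanning cytometry after 2-day treatment.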 The procedure, abridged:
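Readout: per-well total peak green fluorescence (488 nm ex, 500–520 nm em) from objects 5–250 µm, reflecting correct splicing of an EGFP-654 reporter. Compounds were applied for 2 days at 37 °C to overnight-plated HeLa EGFP-654 cells; controls were DMSO and 500 nM IVS2-654 PNA.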

Test [3] can be described thus: Confirmation and Secondary Assay for Modulators of Hemoglobin Beta Chain Splicing at IVS2 705 locus (AID 930).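 Note: HeLa cells stably expressing the EGFP-705 splicing reporter.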 The procedure, abridged: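 Assay measures total GFP intensity per well in HeLa EGFP-705 cells after 2 days with compound; mis-splicing normally truncates EGFP, so fluorescence indicates corrected splicing.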
Test [4] in a line: qHTS Assay for Lipid Storage Modulators (AID 1519; calls by dose curve). Particulars: Drosophila S3 cells, BODIPY lipid droplet/cell ratio, laser cytometry, cells loaded with oleic acid. The procedure, abridged: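 Cells seeded at 5,000 per well were treated with compounds over a concentration series and loaded with oleic acid (400 uM, as added). Lipid droplet fluorescence (488 nm excitation, 500-530 nm channel) was read by laser-scanning cytometry and normalized to 20 uM Triacsin C.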

Test [5] addresses Rap guanine nucleotide exchange factor 3 (Homo sapiens) (UniProt O95398). Description: Confirmatory qHTS for agonist of cAMP-regulated guanine nucleotide exchange factor 3 (EPAC1) (AID 1645881).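 Note: EPAC1 catalysed release of BODIPY-GDP from Rap1B seen as fluorescence loss; nearly all actives have a fitted effect of over 75% in size.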
Test [6] deals with Rap guanine nucleotide exchange factor 4 (Homo sapiens) (UniProt Q8WZA2). Description: Confirmatory qHTS for agonist of cAMP-regulated guanine nucleotide exchange factor 4 (EPAC2) (AID 1645884).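 Note: nucleotide exchange releases bodipy-GDP from Rap1 and this lowers its fluorescence; nearly all actives have a fitted effect of over 65% in size.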
Chain of Rap guanine nucleotide exchange factor 4 (Homo sapiens) (Q8WZA2 whole entry, looked up): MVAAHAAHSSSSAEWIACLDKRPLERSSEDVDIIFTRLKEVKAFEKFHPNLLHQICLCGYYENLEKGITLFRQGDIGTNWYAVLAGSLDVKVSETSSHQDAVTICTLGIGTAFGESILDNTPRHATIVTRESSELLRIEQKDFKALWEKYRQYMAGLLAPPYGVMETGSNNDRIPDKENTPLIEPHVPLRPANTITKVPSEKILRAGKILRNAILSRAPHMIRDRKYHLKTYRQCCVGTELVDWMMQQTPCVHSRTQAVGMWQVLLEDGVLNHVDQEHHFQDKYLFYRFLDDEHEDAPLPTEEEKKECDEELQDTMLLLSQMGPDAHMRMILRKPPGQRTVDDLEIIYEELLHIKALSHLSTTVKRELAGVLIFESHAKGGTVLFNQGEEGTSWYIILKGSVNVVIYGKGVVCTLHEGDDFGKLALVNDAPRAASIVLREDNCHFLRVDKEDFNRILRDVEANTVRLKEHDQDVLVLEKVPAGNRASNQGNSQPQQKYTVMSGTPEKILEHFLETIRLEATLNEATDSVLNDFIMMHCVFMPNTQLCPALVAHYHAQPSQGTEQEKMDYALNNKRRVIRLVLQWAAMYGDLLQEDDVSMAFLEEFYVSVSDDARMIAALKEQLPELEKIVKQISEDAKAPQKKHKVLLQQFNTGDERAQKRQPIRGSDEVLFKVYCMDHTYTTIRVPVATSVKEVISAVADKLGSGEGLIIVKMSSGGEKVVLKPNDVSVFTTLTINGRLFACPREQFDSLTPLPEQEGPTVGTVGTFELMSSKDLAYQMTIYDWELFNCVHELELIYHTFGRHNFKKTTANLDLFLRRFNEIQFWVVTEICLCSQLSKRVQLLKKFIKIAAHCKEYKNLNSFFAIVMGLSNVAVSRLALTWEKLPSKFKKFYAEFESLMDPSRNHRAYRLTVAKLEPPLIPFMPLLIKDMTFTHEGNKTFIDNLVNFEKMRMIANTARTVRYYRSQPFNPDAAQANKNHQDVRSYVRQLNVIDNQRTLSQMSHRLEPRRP
Test [7] has as its target Rap guanine nucleotide exchange factor 3 (Homo sapiens) (UniProt O95398). Description: Counterscreen qHTS for antagonist of cAMP-regulated guanine nucleotide exchange factor 3 (EPAC1) (AID 1645888).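 Note: fluorescence loss as bound BODIPY-GDP is released from Rap1B.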 The procedure, abridged: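 Rap1B-BODIPY-GDP 250 nM + GDP 50 uM; cpds 7-pt, final 9.74 nM–152 uM (activator mode) or from 7.32 nM upwards (inhibitor mode); RT; FI 480/540 nm at 5 and 30 min, then ± cAMP, reread.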
In general terms: The purpose of a counterscreen is to sort out artefacts and off-target activity.

The target of test [8] is Calcium and integrin-binding protein 1 (Homo sapiens) (UniProt Q99828). The experiment in a line: Primary qHTS for Identification of Calcium Integrin Binding Protein 1 (CIB1) Competitor (AID 1508620).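 For activity change, negative = inhibition: GST tagged CIB1 binding a fluorescein labelled alphaIIb integrin peptide tracer; top concentration of the series differs between compounds.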 Note: potency is the fitted concentration of half-maximal effect. The procedure, abridged:
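CIB1-GST (1 uM final) and compound incubated 15 min at room temperature before adding FITC-alphaIIb peptide tracer (100 nM final). Competition for binding read by fluorescence polarization (ex 480, em 540) after another 15 min at room temperature.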

Chain of Calcium and integrin-binding protein 1 (Homo sapiens) (Q99828 whole entry, looked up): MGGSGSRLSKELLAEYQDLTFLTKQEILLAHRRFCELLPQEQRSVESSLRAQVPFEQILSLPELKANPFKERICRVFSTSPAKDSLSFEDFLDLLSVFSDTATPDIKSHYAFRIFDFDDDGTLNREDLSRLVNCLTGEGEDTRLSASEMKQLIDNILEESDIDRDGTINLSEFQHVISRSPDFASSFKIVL
Chain of Rap guanine nucleotide exchange factor 3 (Homo sapiens) (O95398 whole entry, looked up): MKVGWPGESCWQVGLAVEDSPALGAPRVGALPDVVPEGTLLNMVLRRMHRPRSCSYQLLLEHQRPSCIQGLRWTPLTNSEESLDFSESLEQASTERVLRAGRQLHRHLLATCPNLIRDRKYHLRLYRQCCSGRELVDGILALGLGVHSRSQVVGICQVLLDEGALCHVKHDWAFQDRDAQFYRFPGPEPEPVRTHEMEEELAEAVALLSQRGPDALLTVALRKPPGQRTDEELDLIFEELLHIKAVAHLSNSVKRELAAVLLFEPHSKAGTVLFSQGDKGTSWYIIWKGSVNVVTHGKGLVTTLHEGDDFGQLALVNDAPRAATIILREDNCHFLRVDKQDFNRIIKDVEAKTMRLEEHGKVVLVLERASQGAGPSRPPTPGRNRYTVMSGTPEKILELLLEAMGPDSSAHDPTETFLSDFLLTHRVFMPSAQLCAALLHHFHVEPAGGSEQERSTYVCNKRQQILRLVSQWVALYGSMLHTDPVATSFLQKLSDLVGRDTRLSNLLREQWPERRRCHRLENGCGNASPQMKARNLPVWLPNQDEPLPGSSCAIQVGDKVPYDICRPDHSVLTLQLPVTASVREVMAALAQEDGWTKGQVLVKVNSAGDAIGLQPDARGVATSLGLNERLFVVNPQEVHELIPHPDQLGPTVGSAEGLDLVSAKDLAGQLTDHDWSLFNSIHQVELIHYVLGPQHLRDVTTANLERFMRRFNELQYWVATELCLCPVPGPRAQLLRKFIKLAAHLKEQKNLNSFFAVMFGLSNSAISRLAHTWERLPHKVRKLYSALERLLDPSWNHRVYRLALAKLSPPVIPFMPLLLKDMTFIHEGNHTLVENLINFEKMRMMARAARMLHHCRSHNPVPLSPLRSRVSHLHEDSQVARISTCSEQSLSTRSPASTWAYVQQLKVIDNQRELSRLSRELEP

`CN(C)c1cnc2c(O)cccc2c1`: in test [1], the Potency result was “inactive”.

`NC[C@@H](O)c1ccc(O)c(O)c1`: the call in test [2] and in test [3] was inactive. Further, the activity change, negative = inhibition in test [4] (at 57.5 µM (top of the series)) was 7.77% (inactive). For the same compound, the max response was determined as 7.41% in test [4] (measured here: cell count channel max response) and 16.7% in test [4] (measured here: lipid channel max response).

`CC(=O)NC(c1cccs1)c1cc(Br)c2cccnc2c1O` (stereo not drawn): the compound was classed as inactive in test [5] and in test [7]. Besides, the activation in test [6] is 0% [at 17.1 µM] (inactive).

In the case of `NC(=O)C1CCN(c2ncnc(-c3ccc4c(c3)OCCCO4)n2)CC1`, in test [8], the Potency entry was “inactive”.

As for `COc1ccc(C2=Nn3c(nnc3-c3ccccc3Cl)SC2)cc1OC1CCCC1`, the Potency result in test [8] is “inactive”.

Regarding `NC(=O)C1CCN(c2nc(-c3ccccc3[N+](=O)[O-])cs2)CC1`, the Potency result in test [8] is “inactive”.

Take `CCOC(=O)c1c(-c2ccc(OC)cc2)csc1NC(=O)C1CCCO1` (stereo not drawn): the Potency result in test [8] is “inactive”.

For `Cc1cc(C)nc(NC(=S)N2CCN(c3nc4ccccc4o3)CC2)c1`, the Potency entry in test [8] was “inactive”.

Regarding `Cc1cc(C)nc(NC(=S)N2CCN(c3cccc4ccccc34)CC2)c1`, in test [8], the Potency entry was “inactive”.

On to `O=C(c1ccccc1O)N(Cc1ccccc1)Cc1ccccc1`, for which the Potency result in test [8] is “inactive”.

Take `COc1ccc(C(=O)Nc2ccc(-c3nc4ccccc4[nH]3)cc2)cc1F`: the Potency result in test [8] was “inactive”.

Take `Cc1ccc(C[C@H](C(=O)O)N2C(=O)c3ccc(C(=O)O)cc3C2=O)cc1`: the Potency entry in test [8] is “inactive”.

For the compound `CCOC(=O)C1CCN(C(=O)C(C)(C)NC(=O)Nc2ccc([N+](=O)[O-])cc2)CC1`, the Potency result in test [8] is “inactive”.

Turning to `FC(F)(F)c1cccc(N2CCN(C(=S)Nc3nccc4ccccc34)CC2)c1`, in test [8], the Potency result is “inactive”.

`N#Cc1ccc(-c2ccc(CNc3ccc(N4CCOCC4)cc3)cn2)cc1`: the Potency result in test [8] was “inactive”.

In the case of `COc1ccccc1NC(=O)C1=C(C)NC(Nc2nc3ccccc3o2)=NC1c1ccccc1Br` (stereo not drawn), the Potency result in test [8] was “inactive”.

On to `Cc1cc(NS(=O)(=O)c2ccc3c(c2)CCC(=O)N3)ccc1Cl`, for which, in test [8], the Potency result was “inactive”.

As for `N#Cc1nc(Nc2cccc(F)c2)nc(NC2CCCC2)n1`, the Potency result in test [8] was “inactive”.

With `O=C1OC(c2ccccc2)(c2ccccc2)N2CCN(C(=O)NCc3ccc(F)cc3)CC12` (stereo not drawn), the Potency result in test [8] was “inactive”.

Regarding `O=C(/C=C/c1ccccc1Br)NCCc1nc2ccccc2[nH]1`, the Potency result in test [8] was “inactive”.

Regarding `Cc1ccc(NS(=O)(=O)c2ccc3c(c2)CC(=O)N3C)cc1C`, in test [8], the Potency entry is “inactive”.

Take `CS(=O)(=O)c1ccccc1-c1csc(N2CCC(C(N)=O)CC2)n1`: in test [8], the Potency result was “inactive”.

For the compound `COc1cc(CNc2ncnc3ccc(-c4c(C)noc4C)cc23)cc(OC)c1OC`, the Potency result in test [8] is “inactive”.

For the compound `Nc1ccc(Nc2cc(O)c3ncccc3c2)cc1`, the Potency result in test [8] was “inactive”.

Take `CC(C)(C)c1ccc(C(=O)Nc2ccc(-c3nc4ccccc4[nH]3)cc2)cc1`: the Potency result in test [8] is “inactive”.

On to `COc1ccc(OC)c(-c2nnc3n2N=C(c2ccc(OC)c(OC)c2)CS3)c1`, for which, in test [8], the Potency entry is “inactive”.

As to `COc1ccc(C2Nc3ccccc3C(=O)N2Cc2cccs2)cc1COc1c(C)cccc1C` (stereo not drawn), the Potency entry in test [8] was “inactive”.

Take `Cc1ccnc(NC(=S)N2CCN(c3cc(C(F)(F)F)cc(C(F)(F)F)c3)CC2)c1`: in test [8], the Potency entry was “inactive”.

As for `C=CCNc1oc(-c2cccnc2)nc1C#N`, the Potency result in test [8] is “inactive”.

Regarding `O=C1CCCC2=C1C(c1[nH]ncc1Cl)N=C(Nc1nc3cc(Br)ccc3o1)N2` (stereo not drawn), the Potency entry in test [8] is “inactive”.

In the case of `O=C(Nc1ccc2ccccc2c1)Nc1nnc(-c2ccccc2F)s1`, in test [8], the Potency entry is “inactive”.

For the compound `Cc1ccsc1CN(C)c1ncnc2ccc(-c3ccoc3)cc12`, the Potency entry in test [8] is “inactive”.

For the compound `O=c1c2ccccc2nc2sc(Nc3ccc(Br)cc3)nn12`, the Potency entry in test [8] was “inactive”.

In the case of `COc1cc(NC(=O)C(OC(=O)CNC(=O)c2ccccc2)c2ccccc2)cc(OC)c1` (stereo not drawn), the Potency result in test [8] is “inactive”.

Regarding `O=C1Nc2ccccc2/C1=C\c1cc(Br)c(O)c(Br)c1`, in test [8], the Potency entry was “inactive”.

For the compound `COc1ccccc1C1=Nn2c(nnc2-c2cccc(OC)c2OC)SC1`, the Potency result in test [8] was “inactive”.

Consider `Cc1ccc(NC(=O)CSc2nnc(-c3cccc([S+](=O)([O-])N4CCCC4)c3)n2-c2ccccc2)cc1`, for which the Potency result in test [8] was “inactive”.

Take `O=C(Cc1nnc(CNC(=O)c2ccccc2)s1)Nc1ccc(C(F)(F)F)cc1Cl`: the Potency result in test [8] was “inactive”.

Regarding `Cc1cc(C)nc(NC(=S)N2CCN(c3cccc(Cl)c3Cl)CC2)c1`, the Potency result in test [8] was “inactive”.

Consider `O=C1CCCC2=C1C(c1[nH]ncc1Cl)NC(=NCc1ccccc1)N2` (stereo not drawn), for which the Potency entry in test [8] is “inactive”.

As to `O=C1CCc2cc(S(=O)(=O)Nc3ccc4c(c3)CCC4)ccc2N1`, the Potency result in test [8] was “inactive”.

Consider `Cc1ccc(OCCn2c(CCNC(=O)c3ccc(Br)o3)nc3ccccc32)cc1`, for which the Potency entry in test [8] was “inactive”.

Regarding `O=C(Nc1ccccc1)Nc1nnc(-c2ccncc2)s1`, the Potency entry in test [8] is “inactive”.

Regarding `COc1cccc(Cn2ncc3c4sc(SC)cc4n(C)c3c2=O)c1`, the Potency entry in test [8] is “inactive”.

`O=S(=O)(c1ccc2c(c1)OCCO2)N1CCN(S(=O)(=O)c2ccc(F)c(F)c2F)CC1`: the Potency result in test [8] is “inactive”.

Consider `Cc1ccc2nc3sc(C(=O)N4CCOCC4)cc3cc2c1`, for which the Potency result in test [8] is “inactive”.

For the compound `COc1cc(O)c(C(CC(=O)N2CCCC(C(=O)c3ccccc3)C2)c2ccc3c(c2)OCO3)c(OC)c1` (stereo not drawn), the Potency entry in test [8] is “inactive”.

As to `Cc1cc(C)nc(NC(=S)N2CCN(c3ncccc3C(F)(F)F)CC2)c1`, in test [8], the Potency entry was “inactive”.

As to `Cc1ccccc1Nc1nc(C#N)nc(NC2CCCC2)n1`, the Potency result in test [8] is “inactive”.

On to `Oc1ccc(COC2CCN(Cc3ccccc3)C2)c2cccnc12` (stereo not drawn), for which the Potency result in test [8] was “inactive”.

Consider `Fc1cccc(CNc2ncnc3ccc(-c4ccccc4Cl)cc23)c1`, for which the Potency entry in test [8] was “inactive”.

`c1cncc(-c2ccc(CNc3nc(C4CCCC4)nc4ccccc34)cc2)c1`: the Potency entry in test [8] was “inactive”.

Take `Cc1ccc(S(=O)(=O)N(C)c2cccc3cccnc23)cc1`: in test [8], the Potency result was “inactive”.

For the compound `Cc1cnc(-c2ccccc2C2CC2)nc1NCc1ccc(-c2cccnc2)cc1`, the Potency result in test [8] was “inactive”.

In the case of `O=C(Nc1cncc(Cc2ccccc2)c1)c1ccc(-c2cccc([N+](=O)[O-])c2)o1`, the Potency result in test [8] was “inactive”.

`Cc1ccnc(NCc2ccc(O)c3ncccc23)c1`: the Potency entry in test [8] was “inactive”.

Take `Cc1ccc(-c2nccc(=O)n2CC(=O)NCCc2ccccc2)cc1`: in test [8], the Potency entry was “inactive”.

Turning to `O=C(OCC#CCSc1nnc(-c2cccc3ccccc23)o1)c1ccc(Cl)cc1`, in test [8], the Potency result is “inactive”.

For `Cc1cc(NCc2ccc(-c3cccnc3)cc2)nc(-c2ccccc2C(C)C)n1`, in test [8], the Potency result was “inactive”.

Take `CC(=O)Nc1sc2c(c1-c1nc3ccccc3o1)CCN(C(C)C)C2`: the Potency in test [8] was 50.1 µM (active).

As for `Cc1cc(NS(=O)(=O)c2cc3c(cc2N[C@@H](C)CO)NC(=O)CC3)ccc1F`, the Potency result in test [8] is “inactive”.

Regarding `CCOC(=O)c1[nH]c2c(c1C)CCC(c1ccco1)C2` (stereo not drawn), the Potency result in test [8] is “inactive”.

Regarding `O=C(OC/C=C/CSc1nnc(-c2cccc3ccccc23)o1)c1ccc(F)cc1`, the Potency entry in test [8] is “inactive”.

With `CC(C)c1ccccc1-c1nc(NCc2ccc(-c3cccnc3)cc2)c2ccccc2n1`, the Potency entry in test [8] is “inactive”.

Turning to `CC1(C)CCC(C)(C)c2cc([S+](=O)([O-])N3CCN([S+](=O)([O-])c4c(F)cccc4F)CC3)ccc21`, in test [8], the Potency entry was “inactive”.

As to `COc1cccc(C2c3c(ncn(-c4cccc(Br)c4)c3=N)Oc3ccc4ccccc4c32)c1` (stereo not drawn), the Potency entry in test [8] was “inactive”.

On to `Cc1csc(CNc2ncnc3ccc(-c4cccnc4)cc23)c1`, for which the Potency result in test [8] is “inactive”.

Regarding `Cc1ccc(Cl)cc1NS(=O)(=O)c1cc2c(cc1Cl)CCC(=O)N2`, the Potency entry in test [8] is “inactive”.

As for `O=S(=O)(NCCCCNS(=O)(=O)c1c(F)cccc1F)c1ccc2c(c1)OCCO2`, the Potency result in test [8] was “inactive”.

As to `Cc1cccc(-n2cnc3cc(C(=O)N4CCCC4)ccc32)c1`, the Potency entry in test [8] was “inactive”.

In the case of `Fc1cc(Nc2nc(-c3ccncc3)nc3ccccc23)ccc1-c1cccnc1`, the Potency result in test [8] is “inactive”.

As for `CCOc1ccccc1-c1nnc2n1N=C(c1c(OC)cccc1OC)CS2`, in test [8], the Potency result was “inactive”.

Regarding `NC(=O)C1CCN(c2ncc(-c3ccc4c(c3)OC(F)(F)O4)s2)CC1`, in test [8], the Potency result is “inactive”.

As to `COc1ccc(-c2ccc(NC(=O)c3cccs3)cn2)cc1`, in test [8], the Potency entry is “inactive”.

Take `CCN1CCN(C(=O)CCN(CC(C)C)c2nc(-c3cccs3)nc3ccccc23)CC1`: in test [8], the Potency result is “inactive”.

For the compound `Cc1csc(CN(C)c2ncnc3ccc(-c4ccc5c(c4)OCO5)cc23)n1`, in test [8], the Potency entry is “inactive”.

For `O=S(=O)(c1ccc2c(c1)OCCO2)N1CCN(S(=O)(=O)c2ccc3nc(Cl)c(Cl)nc3c2)CC1`, the Potency result in test [8] is “inactive”.
